Assay results reported in PubChem BioAssay AID2544 (Sanford-Burnham Center for Chemical Genomics, 2010).
Hit rate of the full screen: of about 330,000 compounds, about 390 (0.12%) were called active.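 The calls were made as follows: active = inhibition reaching a set limit with compound at 10 µM in the primary screen (cut at about 35% in these data); inactive = the rest.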 Shown is part of a subset that was picked to be rich in actives.

The compounds below were run against Intestinal-type alkaline phosphatase (Homo sapiens) (UniProt P09923) (assay: human IAP inhibitors, primary screen, biochemical, luminescence, uHTS (AID 2544;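 also: plate controls were DMSO wells with enzyme for no effect and no-enzyme buffer wells for full effect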)). Settings: purified IAP, CDP-Star luminescence, 30 min; at 10 µM; hits give high values.
Sequence of Intestinal-type alkaline phosphatase (Homo sapiens) (P09923 whole entry, looked up): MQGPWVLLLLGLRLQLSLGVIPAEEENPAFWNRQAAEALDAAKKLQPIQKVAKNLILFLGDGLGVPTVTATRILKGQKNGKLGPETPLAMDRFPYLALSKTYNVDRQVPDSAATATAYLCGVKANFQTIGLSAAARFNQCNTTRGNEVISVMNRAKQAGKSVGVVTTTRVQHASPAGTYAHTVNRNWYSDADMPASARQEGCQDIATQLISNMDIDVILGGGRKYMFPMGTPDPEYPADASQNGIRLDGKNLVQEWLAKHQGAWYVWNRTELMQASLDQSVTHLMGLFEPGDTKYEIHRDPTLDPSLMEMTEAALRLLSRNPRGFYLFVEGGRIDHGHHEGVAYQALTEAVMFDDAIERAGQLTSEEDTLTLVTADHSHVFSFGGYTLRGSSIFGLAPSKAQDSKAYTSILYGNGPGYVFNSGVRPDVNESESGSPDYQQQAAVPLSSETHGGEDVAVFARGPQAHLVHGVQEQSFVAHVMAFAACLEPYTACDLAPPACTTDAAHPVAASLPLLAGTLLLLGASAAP
`O=C(c1cccs1)N1CCC(c2nc3ccccc3s2)CC1` was tested, and the inhibition was 22.5% (inactive). In the case of `Cc1cc(-c2nnc(SCC(=O)Nc3ccc(F)cc3)n2N)n[nH]1`, the inhibition is reported as -8.7% (inactive). For `CCc1cc2c(=O)c(-c3ccon3)c(N)oc2cc1OC`, the inhibition was 6.6% (inactive). `CSc1ccc(S(=O)(=O)Nc2cccc(F)c2)cc1` was tested, and the inhibition was 7% (inactive). In the case of `Cc1c(NC(=O)CN2C(=O)C(=O)N(Cc3ccccc3)C2=O)c(=O)n(-c2ccccc2)n1C`, the inhibition is reported as 8.1% (inactive). With `CCOC(=O)C1CCN(Cc2coc3ccc(Cl)cc3c2=O)CC1` the inhibition was -6.6% (inactive). `COc1cccc(/C=C2/SC(=S)N(CC(=O)NC3C=CS(=O)(=O)C3)C2=O)c1` (configuration not stated) was tested, and the inhibition was -52% (inactive). `CSC1=NC2(C)CCCCC2C12C=CC(=O)C=C2` (configuration not stated) was tested, and the inhibition was 12.2% (inactive). `Cn1c(SCc2nc3ccccc3s2)nnc1-c1ccc2c(c1)OCO2` was tested, and the inhibition was 16.7% (inactive). With `Cc1cc2ccccn2c1C(=O)c1cccc(F)c1` the inhibition was 18.3% (inactive). In the case of `Cc1cc(N)n2nc(-c3ccc(C(C)(C)C)cc3)cc2n1`, the inhibition is reported as -9% (inactive). With `O=C(CNC(=O)c1cc(=O)[nH]c2ccccc12)Nc1ccc(F)c(F)c1` the inhibition was -5.1% (inactive). `COc1ccc(N2CCN(C(=O)COC(=O)c3cccc(S(=O)(=O)Nc4ccccc4OC)c3)CC2)cc1` was tested, and the inhibition was 9.2% (inactive). `COc1ccc(-c2cn3ccc(C)cc3n2)cc1` was tested, and the inhibition was -3.2% (inactive). `Cn1c(=O)c2sccc2n(Cc2ccc(Br)cc2)c1=O` was tested, and the inhibition was 38.1% (active). With `O=C(COC(=O)Cc1c[nH]c2ccccc12)NCCc1ccccc1` the inhibition was 14.4% (inactive). `COc1ccc2c(c1OC)C(=O)N(c1ccc(O)cc1)C2` was tested, and the inhibition was -4.8% (inactive). In the case of `CCCCC(=O)Nc1ccccc1N1CCN(c2ccc(F)cc2)CC1`, the inhibition is reported as -6.3% (inactive). With `CCC(=O)c1ccc(OCC(=O)OCC(=O)NC2CCCCCC2)cc1` the inhibition was 8.3% (inactive). For `Cc1noc(C)c1COc1ccccc1C(=O)N(C)CC(=O)Nc1cccc(F)c1`, the inhibition was -9.4% (inactive). For `O=C(NCc1ccco1)c1ccc(Cn2c(=O)c3sccc3n(Cc3ccc(F)cc3)c2=O)cc1`, the inhibition was 1.3% (inactive). For `CCN1/C(=C\c2ccc3ccccc3[n+]2CC)Sc2cc(C)ccc21`, the inhibition was 39.8% (active). With `O=C(C[n+]1cc(Br)cc2ccccc21)c1ccc(F)cc1` the inhibition was -5.7% (inactive). For `Cc1sc2ncn(CC(=O)NCCN(C)C)c(=O)c2c1S(=O)(=O)N1CCC(C)CC1`, the inhibition was 10.2% (inactive). With `CCCCc1ccc(NC(=S)N2CCCC(CO)C2)cc1` (configuration not stated) the inhibition was 7.5% (inactive). For `COc1cccc(CNS(=O)(=O)c2csc(C(N)=O)c2)c1`, the inhibition was 13.3% (inactive). For `CCc1c(C)nc(N)n2c(SCC(=O)NC3CCCCC3)nnc12`, the inhibition was -2.5% (inactive). With `O=S(=O)(c1ccc(F)cc1)n1ccc(-c2cnc(-c3ccccc3)s2)n1` the inhibition was 5.2% (inactive). `CN(C(=O)CSc1cccc[n+]1[O-])C1CCCCC1` was tested, and the inhibition was 2.3% (inactive). `CCC(C)N(C(=O)COC(=O)C1C(C(=O)OC)=C(C)NC(C)=C1C(=O)OC)C1CCS(=O)(=O)C1` (configuration not stated) was tested, and the inhibition was -1.2% (inactive). In the case of `CCOC(=O)Cc1csc(NC(=O)CN(C)S(=O)(=O)c2ccc3c(c2)CCC(=O)N3)n1`, the inhibition is reported as -6.4% (inactive). In the case of `Cc1cc(C)nc(SCc2nnc(SCC(=O)OC3CCCCC3)o2)n1`, the inhibition is reported as -7.3% (inactive). For `CC(=O)c1ccc(N2CCN(CC(=O)Nc3ccccc3N3CCOCC3)CC2)cc1`, the inhibition was 6.2% (inactive). For `Cc1ccccc1N1CC(C(=O)Nc2nnc(SCCC3OCCO3)s2)CC1=O` (configuration not stated), the inhibition was 18.3% (inactive). `CC(C)C[C@H](NC(=O)[C@@H]1O[C@H]1C(=O)O)C(=O)NCCCCN=C(N)N` was tested, and the inhibition was 14.6% (inactive). With `Cc1cccc(-n2c(O)c(C=Nc3ccccc3N)c(=O)[nH]c2=O)c1` the inhibition was 14.1% (inactive). With `Cc1ccc(NC(=O)COC(=O)C2C3CC4OC(=O)C2C4C3)cc1Cl` (configuration not stated) the inhibition was 5.1% (inactive). In the case of `Cc1cccc(C(=O)Nc2ccc(C(=O)/C=C/c3cccs3)cc2)c1`, the inhibition is reported as -7.8% (inactive). For `CCOc1nnc(C)c2c(C)n(-c3cccc(Cl)c3)nc12`, the inhibition was -4.1% (inactive). `CCn1c(C)nc2c1C(=O)c1ccccc1C2=O` was tested, and the inhibition was 1.5% (inactive). For `O=C(NNC1=C(C(=O)C(F)(F)F)CCC1)c1ccncc1`, the inhibition was -34.2% (inactive). In the case of `Nc1nnc(SCC(=O)NCC(=O)Nc2ccc(F)c(F)c2F)s1`, the inhibition is reported as -11.7% (inactive).
